NR2F2 inh: NR2F2 transcriptional activity inhibitors, primary screen, cell-based, luciferase reporter, HEK293T, luminescence; HEK293T NGFI-A luciferase reporter; inhibition, % at 8.6 µM; 370,000 compounds, 0.7% hits; AID 686940, 2013;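 active = inhibition above a per-plate cutoff, mean inhibition of test wells between control levels plus 3 SD, cut at about 38% in these data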;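 also: cells cotransfected with COUP-TFII expression vector driving the NGFI-A reporter; 0% = median of COUP-TF2 test wells and 100% = reporter-only cells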
NCOA1 inh: SRC1 coactivator transcriptional activity inhibitors, primary screen, cell-based, luminescence; HEK293 GAL4-SRC1 luciferase reporter; 360,000 compounds, 0.12% hits; AID 588354, 2011; inhibition, % at 3.6 µM; Nuclear receptor coactivator 1 (Homo sapiens), Q15788;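 active = inhibition above the campaign mean plus 3 SD, with each screening campaign given its own cutoff, cut at about 60% in these data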;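 also: 0% = DMSO treated cells and 100% = gossypol at 36 µM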
Target sequence (Q15788 whole entry, looked up, the tested form may be a part): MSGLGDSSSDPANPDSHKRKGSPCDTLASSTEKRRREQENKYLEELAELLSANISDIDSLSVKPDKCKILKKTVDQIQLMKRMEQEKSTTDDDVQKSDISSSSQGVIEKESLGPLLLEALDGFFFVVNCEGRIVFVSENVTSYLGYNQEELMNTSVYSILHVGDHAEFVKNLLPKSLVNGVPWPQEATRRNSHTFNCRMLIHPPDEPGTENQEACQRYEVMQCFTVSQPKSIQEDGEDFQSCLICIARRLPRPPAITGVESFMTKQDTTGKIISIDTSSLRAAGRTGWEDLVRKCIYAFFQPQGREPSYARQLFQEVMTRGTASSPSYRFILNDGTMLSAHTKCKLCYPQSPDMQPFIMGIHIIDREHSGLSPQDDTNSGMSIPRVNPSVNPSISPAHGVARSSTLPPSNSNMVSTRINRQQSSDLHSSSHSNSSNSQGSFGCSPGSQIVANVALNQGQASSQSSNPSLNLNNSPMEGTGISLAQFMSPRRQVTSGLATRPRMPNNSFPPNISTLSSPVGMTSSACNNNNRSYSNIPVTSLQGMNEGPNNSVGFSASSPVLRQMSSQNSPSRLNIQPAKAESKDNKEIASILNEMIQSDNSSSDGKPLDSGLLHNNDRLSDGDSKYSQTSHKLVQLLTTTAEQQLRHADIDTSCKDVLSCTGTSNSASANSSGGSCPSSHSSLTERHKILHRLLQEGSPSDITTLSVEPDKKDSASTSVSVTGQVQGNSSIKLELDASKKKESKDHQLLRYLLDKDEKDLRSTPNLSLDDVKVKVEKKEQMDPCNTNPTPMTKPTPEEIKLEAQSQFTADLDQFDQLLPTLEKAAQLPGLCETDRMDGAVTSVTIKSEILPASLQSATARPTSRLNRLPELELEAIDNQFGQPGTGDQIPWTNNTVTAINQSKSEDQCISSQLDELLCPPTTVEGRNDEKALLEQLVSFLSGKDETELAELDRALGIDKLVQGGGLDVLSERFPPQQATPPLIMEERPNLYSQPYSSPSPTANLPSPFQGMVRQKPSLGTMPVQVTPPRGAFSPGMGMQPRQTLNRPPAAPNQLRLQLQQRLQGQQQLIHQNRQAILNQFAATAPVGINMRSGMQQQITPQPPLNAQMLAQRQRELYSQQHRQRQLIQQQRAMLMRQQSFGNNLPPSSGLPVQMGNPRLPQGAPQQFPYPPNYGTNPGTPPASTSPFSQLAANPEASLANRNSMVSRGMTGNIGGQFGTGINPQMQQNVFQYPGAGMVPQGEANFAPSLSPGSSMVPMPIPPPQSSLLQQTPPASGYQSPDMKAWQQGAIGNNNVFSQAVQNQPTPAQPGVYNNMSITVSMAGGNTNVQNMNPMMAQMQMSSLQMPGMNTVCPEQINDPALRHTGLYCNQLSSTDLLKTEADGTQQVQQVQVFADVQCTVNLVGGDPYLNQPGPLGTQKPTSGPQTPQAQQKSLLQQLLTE
Gli-Sufu block: Gli-Sufu pathway antagonists, primary screen, luciferase luminescence, Sufu-KO-LIGHT cells, uHTS; AID 588413, 2011; inhibition, % at 5 µM; 340,000 compounds, 0.74% hits; Sufu-KO-LIGHT fibroblasts, Gli luciferase reporter luminescence;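 active = inhibition above about 55%, limit read from the data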;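 also: 0% = DMSO-treated cells and 100% = wells with medium but no cells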
NCOA3 inh: SRC3 coactivator transcriptional activity inhibitors, primary screen, cell-based, luminescence; Nuclear receptor coactivator 3 (Homo sapiens), Q9Y6Q9; HEK293 GAL4-SRC3 luciferase reporter; inhibition, % at 3.6 µM; 360,000 compounds, 0.17% hits; AID 588352, 2011;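 active = inhibition above a per-campaign cutoff, the mean of all compounds plus 3 SD, cut at about 60% in these data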;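 also: 0% = DMSO-treated cells and 100% = gossypol-treated cells at 36 µM; higher means less SRC3-driven luciferase light from the GAL4 reporter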
NR5A2 inv ag: LRH-1 (NR5A2) inverse agonists, primary screen, cell-based, luminescence, HEK293T, StAR-luciferase reporter; inhibition, % at 3.6 µM; LRH-1 transfected, 24 h; Nuclear receptor subfamily 5 group A member 2 (Homo sapiens), O00482; 360,000 compounds, 0.13% hits;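 active = inhibition above the mean inhibition of all tested compounds plus 3 SD, cut at about 73% in these data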;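 also: 0% = DMSO wells and 100% = reporter-only cells lacking LRH-1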
NCOA2 inhibitor: inhibition of GAL4-SRC2 driven luciferase reporter, primary screen, SRC2 inhibitor project, cell-based, luminescence. Nuclear receptor coactivator 2 (Homo sapiens), Q15596. HEK293 GAL4-SRC2 luciferase reporter. inhibition, % at 9 µM. 370,000 compounds, 0.17% hits;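 active = inhibition above the mean inhibition of all tested compounds plus 3 SD, set per campaign, cut at about 52% in these data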;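 also: 0% = DMSO treated cells and 100% = cells given Gossypol at 36 µM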
VP16 Luc counter: Gal4-VP16 luciferase reporter inhibitors, counter-screen for COUP-TFII antagonist project, cell-based, luminescence, HEK293. inhibition, % at 8.5 µM. AID 687007, 2013. shares compounds with NR2F2 inh. 2,500 compounds, 25% hits; in the data active = inhibition above about 13%
NR2F2 inh conf: NR2F2 transcriptional activity inhibitors, confirmation, cell-based, luciferase reporter, HEK293, triplicate; inhibition, % at 8.5 µM; shares compounds with NR2F2 inh; HEK293 NGFI-A luciferase reporter, luminescence; 2,500 compounds, 45% hits; AID 687008, 2013;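 active = mean inhibition over three repeats above a set limit taken from the earlier primary screen, cut at about 38% in these data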;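 also: 100% = cells given the luciferase reporter alone without the COUP-TF2 vector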
Starred values were filed as active, the others as inactive; nt = not tested or not shown. Sampled rows, rich in hits. Any-hit rate of the full collection: about 1.2%.

SMILES	NR2F2 inh	NCOA1 inh	Gli-Sufu block	NCOA3 inh	NR5A2 inv ag	NCOA2 inhibitor	VP16 Luc counter	NR2F2 inh conf
Cc1ccc(S(=O)(=O)N2C[C@@H]3[C@H]4CC[C@H](C4)[C@@H]3[C@@H](C)[C@@H]2c2cn(Cc3ccccc3)c3ncccc23)cc1	4	6	-9	-9	11	-26	nt	nt
COc1ccc(-n2c(COc3ccc(Cl)cc3)nnc2SCC(=O)c2ccc(-c3ccccc3)cc2)cc1	1	nt	nt	nt	nt	-21	nt	nt
O=C(Nc1ccccc1)Nc1cc(OCC(F)(F)F)cc(OCC(F)(F)F)c1	67*	9	25	67*	59	17	0	20
CCN(CC)S(=O)(=O)c1ccc(Cl)c(NC(=O)COC(=O)c2cccn2C)c1	38*	-26	1	13	-16	-5	-11	6
Cc1cc(NC(=O)COC(=O)CNS(=O)(=O)c2c(F)cc(F)cc2Br)no1	85*	12	5	-1	-15	-13	-1	-12
CCCCCCC(=O)NC1CCCCN(Cc2ccc(C)cc2)C1=O (stereo not drawn)	-15	nt	nt	nt	nt	3	nt	nt
CCc1nc2ccccc2c(C(=O)OCC(=O)Nc2cccc(S(=O)(=O)NC3=NCCCCC3)c2)c1C	64*	7	29	19	3	11	-2	21
CN1C(=O)[C@@]2(O[C@H]3[C@H]4C=C[C@@H]([C@H]5C(=O)N(Cc6ccccc6)C(=O)[C@@H]45)N3C3=C2C(=O)CC3)c2ccccc21	-7	nt	nt	nt	nt	-33	nt	nt
O=C(OCc1ccccc1)[C@H](Cc1ccccc1)NC(=O)[C@@H]1CC=C[C@@H]2CCN(Cc3ccccc3)C(=O)[C@@H]21	2	nt	nt	nt	nt	nt	nt	nt
COC(=O)C1CN(CC(C)C)CCS(=O)(=O)N1Cc1ccc(OC)cc1 (stereo not drawn)	-19	nt	nt	nt	nt	-8	nt	nt
O=C(CC1CS(=O)(=O)CC1CC(=O)Nc1ccc2c(c1)OCCO2)Nc1ccc2c(c1)OCCO2 (stereo not drawn)	69*	54	42	61	44	34	-7	30
Cc1ccc(S(=O)(=O)N2CC3(COC(C)(C)OC3)C[C@H]2CON2C(C)(C)CCCC2(C)C)cc1	6	nt	nt	nt	nt	nt	nt	nt
O=C1CSc2ccc(C(=O)Nc3cccc(S(=O)(=O)Nc4ccc(Br)cc4)c3)cc2N1	75*	-25	42	17	-3	37	0	32
Cc1ccc(CC(=O)Nc2ccncc2)cc1	55*	0	50	4	46	17	-9	24
COc1ccc(-c2cc3nc(NCc4ccc(N(C)C)cc4)n(C)c(=O)c3s2)cc1OC	39*	12	nt	7	17	-10	-21	56*
CCCOC(=O)C[N+](C)(C)CCOC1CC2CCC1(C)C2(C)C (stereo not drawn)	4	8	42	1	7	8	nt	nt
O=C(Nc1ccc(N2CCN(C(=O)c3ccccc3)CC2)c(Cl)c1)c1ccc(Br)o1	40*	-1	9	-13	12	-14	4	20
C=CCN1C(=O)[C@@H](CC(=O)N2CCSCC2)[C@]2(C(=O)OCC)CCCCC/C=C/12	-16	nt	nt	nt	nt	13	nt	nt
Cc1ccccc1-c1ccc2c(c1)[C@@H]1C[C@H](N(C)CC3CCCCC3)[C@H]([C@H](C)O)CN1CC2	22	nt	nt	nt	nt	12	nt	nt
CN(C)C(CNC(=O)c1ccc(Cl)c(S(=O)(=O)N2CCCCCC2)c1)c1ccccc1 (stereo not drawn)	63*	11	24	19	29	9	-1	35
COc1ccc(Nc2nnc(-c3ccc4c(c3)OCO4)o2)cc1	-58	nt	nt	nt	nt	-117	nt	nt
O=C1CCC[C@H]2CC3(CC[C@]24CCCN14)OCCO3	5	nt	nt	nt	nt	nt	nt	nt
Cc1ccc2[nH]c3c(NCc4ccccc4)ncnc3c2c1	48*	nt	22	nt	nt	-10	-59	-18

Screening data deposited in PubChem BioAssay by several laboratories.
